Experimental data taken from PubChem BioAssay (NCI).
The panel holds about 83,000 compounds, 20% with a hit somewhere; the sample as a whole holds those more often.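 Testing used 96-well plates and a 48-hour single-concentration exposure. Example: -40 means 40% of the starting cells died.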 Calls of active or inactive are those of the source. How the source made its calls: active means growth percent below 10; inactive means the rest.

How the values were obtained:
Test in all cases: NCI-60 one-dose screen, 48 h (100 = growth as untreated, 0 = no growth, -100 = all killed)
DU-145 prostate = conditions: 10 µM unless noted
K-562 leukemia = conditions: 10 µM unless noted
MALME-3M melanoma = conditions: 10 µM unless noted
MDA-MB-231 breast = conditions: 10 µM unless noted
RXF 393 renal = conditions: 10 µM unless noted
SF-268 CNS = conditions: 10 µM unless noted
SF-295 CNS = conditions: 10 µM unless noted
SF-539 CNS = conditions: 10 µM unless noted
UACC-257 melanoma = conditions: 10 µM unless noted
M14 melanoma = conditions: 10 µM unless noted
HCT-15 colon = conditions: 10 µM unless noted
HT29 colon = conditions: 10 µM unless noted
SNB-75 CNS = conditions: 10 µM unless noted
U251 CNS = conditions: 10 µM unless noted
PC-3 prostate = conditions: 10 µM unless noted
SK-MEL-5 melanoma = conditions: 10 µM unless noted
UACC-62 melanoma = conditions: 10 µM unless noted
LOX IMVI melanoma = conditions: 10 µM
SK-MEL-28 melanoma = conditions: 10 µM unless noted

Measured: growth

CC1(C)CC[C@]2(C(=O)Nc3ccc(F)cc3)CC[C@]3(C)C(=CCC4[C@@]5(C)C[C@@H](O)[C@H](O)[C@@](C)(CO)C5CC[C@]43C)C2C1 (some centres not stated)
inactive: DU-145 prostate 59.7% | K-562 leukemia 18% | MALME-3M melanoma 60.7% | MDA-MB-231 breast 27.8% | SF-268 CNS 52.6% | SF-295 CNS 26.1% | SF-539 CNS 49.7% | UACC-257 melanoma 27.7% | M14 melanoma 46.6% | HCT-15 colon 24.1% | SNB-75 CNS 81.7% | U251 CNS 38.3% | PC-3 prostate 11.2% | UACC-62 melanoma 35% | LOX IMVI melanoma 26.5% | SK-MEL-28 melanoma 52.9%
active: RXF 393 renal -6.8% | HT29 colon 5.61% | SK-MEL-5 melanoma -47.6%

COc1ccc(N2N=C(c3ccc4c(c3)OCO4)CC2c2cccc(NC(=O)CCNS(=O)(=O)c3ccc(Cl)cc3)c2)cc1 (configuration not stated)
inactive: DU-145 prostate 39.7% | MALME-3M melanoma 18.7% | SF-268 CNS 32.8% | SF-295 CNS 10.7% | SF-539 CNS 38.2% | UACC-257 melanoma 49.2% | M14 melanoma 29.5% | HCT-15 colon 33% | HT29 colon 17.1% | SNB-75 CNS 49.4% | U251 CNS 29.5% | PC-3 prostate 16.5% | SK-MEL-5 melanoma 24.2% | UACC-62 melanoma 39.5% | LOX IMVI melanoma 23.3% | SK-MEL-28 melanoma 28.2%
active: K-562 leukemia 9.67% | MDA-MB-231 breast -5.89% | RXF 393 renal 4.88%

CC(=O)OC[C@@]1(C)C2CC[C@]3(C)C(CC=C4C5CC(C)(C)CC[C@]5(C(=O)Nc5ccc(Br)cc5)CC[C@]43C)[C@@]2(C)C[C@@H](OC(C)=O)[C@@H]1OC(C)=O (some centres not stated)
inactive: DU-145 prostate 49% | K-562 leukemia 19.2% | MALME-3M melanoma 55.9% | MDA-MB-231 breast 62.3% | RXF 393 renal 72.8% | SF-268 CNS 66.1% | SF-295 CNS 26.8% | SF-539 CNS 38.7% | UACC-257 melanoma 20% | M14 melanoma 52.6% | HCT-15 colon 30.6% | HT29 colon 27% | SNB-75 CNS 56.1% | U251 CNS 38.5% | PC-3 prostate 35.5% | UACC-62 melanoma 44.1% | LOX IMVI melanoma 12.2% | SK-MEL-28 melanoma 72.3%
active: SK-MEL-5 melanoma 8.44%

O=c1[nH]c2ccccc2cc1CSc1cccc(Nc2nccc(-c3ccc4ccccc4c3)n2)c1
inactive: DU-145 prostate 89.6% | K-562 leukemia 64.3% | MALME-3M melanoma 92% | MDA-MB-231 breast 95.6% | RXF 393 renal 81.3% | SF-268 CNS 98.1% | SF-295 CNS 88% | SF-539 CNS 98.3% | UACC-257 melanoma 99.3% | M14 melanoma 86.7% | HCT-15 colon 65.1% | HT29 colon 81.8% | SNB-75 CNS 84.6% | U251 CNS 81.9% | PC-3 prostate 71% | SK-MEL-5 melanoma 63.8% | UACC-62 melanoma 95.2% | LOX IMVI melanoma 87.4% | SK-MEL-28 melanoma 106%

O=C(c1ccc(Cl)cc1)c1ccc(OCCCN2CCN(c3ccncc3)CC2)cc1
inactive: DU-145 prostate 62.1% | MDA-MB-231 breast 17.2% | RXF 393 renal 32.8% | SF-268 CNS 73.2% | SF-295 CNS 17.6% | SF-539 CNS 16.7% | UACC-257 melanoma 42.4% | HT29 colon 11.2% | SNB-75 CNS 69.4% | U251 CNS 28.6% | PC-3 prostate 26.9% | LOX IMVI melanoma 10.1% | SK-MEL-28 melanoma 14.8%
active: K-562 leukemia 1.45% | MALME-3M melanoma -54.1% | M14 melanoma -36.2% | HCT-15 colon -18.6% | SK-MEL-5 melanoma -47.7% | UACC-62 melanoma -63.5%

CCCSc1nc(NCCc2c[nH]c3ccccc23)c(C#N)c(-c2ccc(OC)cc2)n1
inactive: DU-145 prostate 62.2% | K-562 leukemia 23.5% | MALME-3M melanoma 83.1% | MDA-MB-231 breast 41.2% | SF-268 CNS 57.4% | SF-295 CNS 29.7% | SF-539 CNS 50.6% | UACC-257 melanoma 89.8% | M14 melanoma 63.5% | HCT-15 colon 21.8% | HT29 colon 22.5% | SNB-75 CNS 78.9% | U251 CNS 41.5% | PC-3 prostate 15.1% | SK-MEL-5 melanoma 29.5% | UACC-62 melanoma 71.7% | LOX IMVI melanoma 37.1% | SK-MEL-28 melanoma 71.4%
active: RXF 393 renal -17.3%

Cc1cc(=O)oc2cc(OCCCCOc3ccc(/C=C/C(=O)Nc4ccccc4N)cc3)ccc12
active: SK-MEL-5 melanoma -66.1% | LOX IMVI melanoma 0.965%
inactive: DU-145 prostate 65.7% | K-562 leukemia 35% | MALME-3M melanoma 90.8% | MDA-MB-231 breast 48.2% | RXF 393 renal 90.9% | SF-268 CNS 49.4% | SF-295 CNS 63.1% | SF-539 CNS 53.1% | UACC-257 melanoma 82.4% | M14 melanoma 79.5% | HCT-15 colon 75.8% | HT29 colon 91.4% | SNB-75 CNS 67% | U251 CNS 60.2% | PC-3 prostate 61% | UACC-62 melanoma 69.2% | SK-MEL-28 melanoma 81.2%

Cc1ccc(C(SCCNCc2cc(N(C)C)ccn2)(c2ccccc2)c2ccccc2)cc1
active: DU-145 prostate -8% | K-562 leukemia -42.7% | MALME-3M melanoma -94.4% | MDA-MB-231 breast -56.9% | RXF 393 renal -47.3% | SF-268 CNS -2.09% | SF-295 CNS -96.1% | SF-539 CNS -99.1% | UACC-257 melanoma -65.4% | M14 melanoma -84.3% | HCT-15 colon -68.8% | HT29 colon -77.2% | SNB-75 CNS 8.64% | U251 CNS -89.3% | PC-3 prostate -43.4% | SK-MEL-5 melanoma -100% | UACC-62 melanoma -64.4% | LOX IMVI melanoma -100% | SK-MEL-28 melanoma -95.3%

CN(C)c1ccnc(CNCCSC2(c3ccc(C(F)(F)F)cc3)c3ccccc3C=Cc3ccccc32)c1
active: DU-145 prostate 3.69% | K-562 leukemia -11.1% | MALME-3M melanoma -89.7% | MDA-MB-231 breast -48% | RXF 393 renal -26.7% | SF-268 CNS 7.1% | SF-295 CNS -90.6% | SF-539 CNS -96.8% | UACC-257 melanoma -20.6% | M14 melanoma -74.7% | HCT-15 colon -90.6% | HT29 colon -61.7% | SNB-75 CNS -6.52% | U251 CNS -77% | PC-3 prostate -3.49% | SK-MEL-5 melanoma -97.1% | UACC-62 melanoma 2.63% | LOX IMVI melanoma -92% | SK-MEL-28 melanoma -67.4%

Clc1ccc(-c2ccc(OCCCN3CCN(c4ccncc4)CC3)cc2)cc1
inactive: DU-145 prostate 69.1% | MALME-3M melanoma 84.2% | MDA-MB-231 breast 33.1% | RXF 393 renal 15.3% | SF-268 CNS 75.9% | SF-295 CNS 40.6% | SF-539 CNS 30% | UACC-257 melanoma 90.2% | SNB-75 CNS 83.6% | U251 CNS 35.7% | PC-3 prostate 24.6% | SK-MEL-5 melanoma 13.7% | UACC-62 melanoma 74% | SK-MEL-28 melanoma 90.1%
active: K-562 leukemia -45.6% | M14 melanoma -54.6% | HCT-15 colon -66% | HT29 colon -30.6% | LOX IMVI melanoma -89.8%

Cc1cc(C)cc(NC(=O)Cn2cc(COn3nnc4ccccc43)nn2)c1
inactive: DU-145 prostate 111% | K-562 leukemia 102% | MALME-3M melanoma 108% | MDA-MB-231 breast 106% | RXF 393 renal 122% | SF-268 CNS 116% | SF-295 CNS 110% | SF-539 CNS 99.6% | UACC-257 melanoma 101% | M14 melanoma 106% | HCT-15 colon 106% | HT29 colon 104% | SNB-75 CNS 96.3% | U251 CNS 103% | PC-3 prostate 97.9% | SK-MEL-5 melanoma 101% | UACC-62 melanoma 96.9% | LOX IMVI melanoma 100% | SK-MEL-28 melanoma 100%

COc1ccc(C(=O)/C=C/c2ccc(OCc3ccccc3)c(OC)c2)cc1OC
inactive: K-562 leukemia 10.5% | MALME-3M melanoma 71.5% | MDA-MB-231 breast 13% | RXF 393 renal 24.2% | SF-268 CNS 32.6% | SF-295 CNS 25.8% | UACC-257 melanoma 58.9% | M14 melanoma 62.3% | HT29 colon 15.1% | U251 CNS 10.1% | PC-3 prostate 37% | SK-MEL-5 melanoma 34.9% | UACC-62 melanoma 29% | SK-MEL-28 melanoma 70.4%
active: DU-145 prostate 7.25% | SF-539 CNS -37.9% | HCT-15 colon 9.77% | SNB-75 CNS -15.9%
